Results reported in PubChem BioAssay (Tox21).
Where “and” joins values, the source holds several entries; their conditions need not be identical. Equal entries are not always repeated. Inconclusive results are not listed. Calls of active or inactive are those of the source. Unless noted, the call rests on the fitted dose curve; in most records, active means well fitted curve in the direction sought with a large enough effect in the repeat runs; inconclusive means weak or mixed curves; inactive means no such curve, though single readings can be large; an effect the other way counts as inactive or inconclusive.

Assays:
[1] = target: Peroxisome proliferator-activated receptor delta (Homo sapiens) (UniProt Q03181); test: qHTS assay to identify small molecule agonists of the peroxisome proliferator-activated receptor delta (PPARd) signaling pathway (AID 743212; calls by dose curve;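 further: HEK293H cells with PPARd UAS beta-lactamase reporter GeneBLAzer system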; further: potency means the concentration at half of the fitted maximal effect)
How it was run: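 Beta-lactamase reporter readout: a ratiometric FRET signal from the LiveBLAzer substrate after 2 h at room temperature. Compound exposure at 37 °C in PPARδ-bla HEK293H cells driven by an upstream activator sequence.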

[2] = qHTS assay to identify small molecule antagonists of the peroxisome proliferator-activated receptor delta (PPARd) signaling pathway - cell viability counter screen (AID 743213); further: nearly all actives have a fitted effect of over 50% in size; further: potency means the concentration at half of the fitted maximal effect
How it was run: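 Cytotoxicity counter screen: CellTiter-Glo luminescence read 30 min after addition, in the same wells as the reporter assay. There, PPARd UAS-bla HEK293H cells (3000/well) were treated 17 h at 37 C with compound and 300 nM L165041.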

[3] = target: Peroxisome proliferator-activated receptor delta (Homo sapiens) (UniProt Q03181); test: qHTS assay to identify small molecule antagonists of the peroxisome proliferator-activated receptor delta (PPARd) signaling pathway (AID 743215; active means well fitted inhibition curve with a large enough effect in the signal ratio in the repeat runs, not every such curve was filed as active; the % refers to the signal ratio;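 further: cells stimulated with agonist L165041 at 300 nM final during compound exposure; series mostly up to about 62 µM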)
How it was run: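 Plated HEK293H PPARd-bla cells rested 5 h at 37 C and 5% CO2. Compound, then agonist L165041 at 300 nM final, was added; 17 h at 37 C followed. Substrate loading, 2 h room temperature, fluorescence measured.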

[4] = qHTS assay to identify small molecule agonists of the farnesoid-X-receptor (FXR) signaling pathway - cell viability counter screen (AID 743218); further: nearly all actives have a fitted effect of over 45% in size; further: potency means the concentration at half of the fitted maximal effect
How it was run: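 Viability of FXR-bla HEK 293T cells is measured by ATP-based CellTiter-Glo luminescence following 16 h compound treatment at 37 C and a prior 2 h room-temperature beta-lactamase substrate step.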

[5] = target: Vitamin D3 receptor (Homo sapiens) (UniProt P11473); test: qHTS assay to identify small molecule antagonists of the vitamin D receptor (VDR) signaling pathway (AID 743223; active means well fitted inhibition curve with a large enough effect in the signal ratio in the repeat runs, not every such curve was filed as active; the % refers to the signal ratio)
How it was run: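 Fluorescence from LiveBLAzer B/G FRET substrate, read after 2 h at room temperature, reflects beta-lactamase reporter activity in VDR-bla cells treated 16 h at 37C with compounds and agonist 1alpha,25-dihydroxyvitamin D3 (3 nM final).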

[6] = target: Bile acid receptor (Homo sapiens) (UniProt Q96RI1); test: qHTS assay to identify small molecule antagonists of the farnesoid-X-receptor (FXR) signaling pathway (AID 743217; active means well fitted inhibition curve with a large enough effect in the signal ratio in the repeat runs, not every such curve was filed as active; the % refers to the signal ratio)
How it was run: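 Screen of the Tox21 10K library in quantitative HTS format using FXR-UAS-bla HEK 293T reporter cells. Agonist chenodeoxycholic acid, 50 uM final, added with compounds; 16 h incubation at 37 °C; beta-lactamase FRET fluorescence measured.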

[7] = target: Bile acid receptor (Homo sapiens) (UniProt Q96RI1); test: qHTS assay to identify small molecule agonists of the farnesoid-X-receptor (FXR) signaling pathway (AID 743220; active means well fitted activation curve with a large enough effect in the signal ratio in the repeat runs, not every such curve was filed as active; the % refers to the signal ratio; further: potency means the concentration at half of the fitted maximal effect)
How it was run: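 FXR-UAS-bla HEK 293T cells carrying a UAS-driven beta-lactamase reporter were plated for 5 h at 37C/5% CO2, then exposed to DMSO-dissolved Tox21 10K compounds for 16 h at 37C. A LiveBLAzer B/G FRET substrate was loaded for 2 h at room temperature before fluorescence reading.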

[8] = qHTS assay to identify small molecule antagonists of the farnesoid-X-receptor (FXR) signaling pathway - cell viability counter screen (AID 743221; active means well fitted cell-killing curve with a large enough effect in the repeat runs, not every such curve was filed as active; further: nearly all actives have a fitted effect of over 50% in size)
How it was run: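 Quantitative HTS of the Tox21 10K library run in parallel with the beta-lactamase reporter read. HEK 293T cells carrying a UAS-driven bla reporter got compound and 50 uM CDCA (final) for 16 h; ATP-based luminescence followed.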

[9] = target: Vitamin D3 receptor (Homo sapiens) (UniProt P11473); test: qHTS assay to identify small molecule agonists of the vitamin D receptor (VDR) signaling pathway (AID 743222; calls by dose curve; further: potency means the concentration at half of the fitted maximal effect)
How it was run: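 Fluorescence from cleaved LiveBLAzer B/G FRET substrate served as readout. VDR-bla cells had been treated 16 h at 37C with test compounds in DMSO, following a 4 h settling period, and substrate was loaded for 2 h at RT.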

[10] = qHTS assay to identify small molecule agonists of the vitamin D receptor (VDR) signaling pathway - cell viability counter screen (AID 743224); further: nearly all actives have a fitted effect of over 50% in size; further: potency means the concentration at half of the fitted maximal effect; on activity change, negative = cytotoxicity: series mostly up to about 63 µM
How it was run: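 Compounds were pin-transferred onto VDR-bla cells plated 4 h earlier; following 16 h incubation at 37C, cell viability was quantified by CellTiter-Glo luminescence after 30 min at room temperature.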
On the % scale 0 is the no-effect control and ±100 the full control effect.

Sequence of Vitamin D3 receptor (Homo sapiens) (P11473 whole entry, looked up): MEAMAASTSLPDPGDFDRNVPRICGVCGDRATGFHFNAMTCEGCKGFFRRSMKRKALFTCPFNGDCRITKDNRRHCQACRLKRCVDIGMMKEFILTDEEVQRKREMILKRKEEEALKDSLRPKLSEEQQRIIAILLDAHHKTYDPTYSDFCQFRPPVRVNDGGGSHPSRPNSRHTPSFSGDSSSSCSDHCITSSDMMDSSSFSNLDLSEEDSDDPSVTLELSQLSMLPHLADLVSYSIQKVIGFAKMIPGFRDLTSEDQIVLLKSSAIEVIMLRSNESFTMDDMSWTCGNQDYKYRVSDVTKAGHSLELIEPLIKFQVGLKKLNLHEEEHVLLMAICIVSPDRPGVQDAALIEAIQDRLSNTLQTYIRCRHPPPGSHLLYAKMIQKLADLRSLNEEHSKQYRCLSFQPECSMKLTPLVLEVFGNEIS
Sequence of Peroxisome proliferator-activated receptor delta (Homo sapiens) (Q03181 whole entry, looked up): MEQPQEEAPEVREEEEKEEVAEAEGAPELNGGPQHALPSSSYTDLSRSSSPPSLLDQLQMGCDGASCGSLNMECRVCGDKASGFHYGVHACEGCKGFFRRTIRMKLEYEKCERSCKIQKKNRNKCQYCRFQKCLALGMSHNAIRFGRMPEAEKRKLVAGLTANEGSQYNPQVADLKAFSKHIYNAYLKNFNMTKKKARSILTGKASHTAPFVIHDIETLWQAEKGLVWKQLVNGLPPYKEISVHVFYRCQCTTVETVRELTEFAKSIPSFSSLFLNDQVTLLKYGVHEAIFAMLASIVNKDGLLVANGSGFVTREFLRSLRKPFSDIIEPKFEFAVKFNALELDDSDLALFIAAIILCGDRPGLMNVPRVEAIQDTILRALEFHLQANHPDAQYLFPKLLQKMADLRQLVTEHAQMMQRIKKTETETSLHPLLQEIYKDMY
Sequence of Bile acid receptor (Homo sapiens) (Q96RI1 whole entry, looked up): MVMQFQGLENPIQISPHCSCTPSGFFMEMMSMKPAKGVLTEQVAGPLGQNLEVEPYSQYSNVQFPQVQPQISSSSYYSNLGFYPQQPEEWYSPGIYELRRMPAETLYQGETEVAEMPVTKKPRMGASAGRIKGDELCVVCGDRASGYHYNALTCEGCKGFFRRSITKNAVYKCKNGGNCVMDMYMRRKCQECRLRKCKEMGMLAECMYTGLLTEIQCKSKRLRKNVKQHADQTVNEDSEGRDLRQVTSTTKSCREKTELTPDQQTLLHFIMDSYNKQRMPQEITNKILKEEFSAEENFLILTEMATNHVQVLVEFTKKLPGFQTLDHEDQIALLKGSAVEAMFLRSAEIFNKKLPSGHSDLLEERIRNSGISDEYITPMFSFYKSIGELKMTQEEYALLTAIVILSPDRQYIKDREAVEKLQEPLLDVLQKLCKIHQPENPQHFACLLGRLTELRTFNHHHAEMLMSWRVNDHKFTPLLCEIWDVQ

CCCCCCCCCCC[C@@H](C[C@@H]1OC(=O)[C@H]1CCCCCC)OC(=O)[C@H](CC(C)C)NC=O
inactive: Potency [1] | Potency [2] | Potency [3] | Potency [4] | Potency [5]

CCN1C(=O)c2ccccc2C1Nc1ccc(OCCN2CCCCC2)cc1 (stereo unspecified)
inactive: Potency [1] | Potency [2] | Potency [6] | Potency [4] | Potency [7] | Potency [8] | Potency [9] | Potency [5] | Potency [10]

CCCC(=O)OCCc1ccccc1
inactive: Potency [1] | Potency [2] | Potency [3] | Potency [4] | Potency [9] | Potency [10]

CC(C)(C)NSc1nc2ccccc2s1
inactive: Potency [1] | Potency [2] | Potency [3] | Potency [8] | Potency [9]

OC[C@@H](O)[C@@H](O)CO
inactive: Potency [1] | Potency [2] | Potency [3] | Potency [8] | Potency [10]

Oc1cc(Cl)cc(Cl)c1Cl
inactive: Potency [1] | Potency [2] | Potency [4] | Potency [8] | Potency [9] | Potency [5]

O=C(O)O
active: Potency [2] 2.37 µM
inactive: activation [1] -0.685% [at 5.95 µM] | activity change, negative = cytotoxicity [8] -10.5% [at 5.95 µM] | activity change, negative = inhibition [5] 0.752% [at 6.95 µM]

COc1ccc(NC(=O)CC(C)=O)cc1
inactive: Potency [1] | Potency [2] | Potency [3] | Potency [8] | Potency [9] | Potency [5]

Cc1cccc(C)c1NC(=O)c1ccc(N)cc1
inactive: Potency [1] | Potency [2] | Potency [4] | Potency [8] | Potency [9] | Potency [5]

Cc1nc2n(c(=O)c1CCN1CCC(c3noc4cc(F)ccc34)CC1)CCCC2
inactive: Potency [1] | Potency [2] | Potency [3] | Potency [8] | Potency [9]

CCc1cccc(CC)c1NC(=O)CN(CC(=O)O)CC(=O)O
inactive: Potency [1] | Potency [2] | Potency [3] | Potency [8] | Potency [9] | Potency [5] | Potency [10]

NC(=O)c1cccc([N+](=O)[O-])c1
inactive: Potency [1] | Potency [2] | Potency [3] | Potency [4] | Potency [8] | Potency [10]

OC/C=C/CO
inactive: Potency [1] | Potency [2] | Potency [3] | Potency [8] | Potency [9] | Potency [5] | Potency [10]

CN(C)Cc1cc(C(C)(C)C)c(O)c(C(C)(C)C)c1
inactive: Potency [1] | Potency [2] | Potency [9] | Potency [5] | Potency [10]

OCCN1CCN(CCCN2c3ccccc3Sc3ccc(C(F)(F)F)cc32)CC1
active: Potency [2] 11.9 µM
inactive: Potency [1] | Potency [6] | Potency [7] | Potency [9]

COc1ccc(-c2coc3cc(O)ccc3c2=O)cc1
inactive: Potency [1] | Potency [2] | Potency [4] | Potency [8] | Potency [9] | Potency [10]

CCC(CC)C(C)CCOC(C)=O (stereo unspecified)
inactive: Potency [1] | Potency [2] | Potency [3] | Potency [8] | Potency [9] | Potency [5] | Potency [10]

C#C[C@]1(OC(C)=O)CC[C@H]2[C@@H]3CCC4=C/C(=N/O)CC[C@@H]4[C@H]3CC[C@@]21CC
inactive: Potency [1] | Potency [2] | Potency [3] | Potency [7] | Potency [10]

CCC(C)n1ncn(-c2ccc(N3CCN(c4ccc(OC[C@H]5CO[C@](Cn6cncn6)(c6ccc(Cl)cc6Cl)O5)cc4)CC3)cc2)c1=O (stereo partly specified)
inactive: Potency [1] | Potency [3] | Potency [8] | Potency [9] | Potency [5] | Potency [10]
active: Potency [2] 2.11 µM

CCCCCCCCCCOC(=O)c1ccccc1C(=O)OCCCCCCCC
inactive: Potency [1] | Potency [2] | Potency [4] | Potency [8]

CCCCNS(=O)(=O)c1ccc(C)cc1
inactive: Potency [1] | Potency [2] | Potency [3] | Potency [4] | Potency [10]

O=C(O)[C@H](O)[C@@H](O)[C@H](O[C@@H]1O[C@H](CO)[C@H](O)[C@H](O)[C@H]1O)[C@H](O)CO
inactive: Potency [1] | Potency [2] | Potency [3] | Potency [8] | Potency [9] | Potency [5] | Potency [10]

c1ccc(C(O[C@@H]2CCCN(CCc3ccc4c(c3)OCO4)C2)c2ccccc2)cc1
inactive: Potency [1] | Potency [2] | Potency [8]

C#C[C@]1(O)CC[C@H]2[C@@H]3[C@H](C)CC4=C(CCC(=O)C4)[C@H]3CC[C@@]21C
inactive: Potency [1] | Potency [2] | Potency [4] | Potency [8] | Potency [9] | Potency [5]

Cc1cc(C(C)(C)C)cc(C)c1CC1=NCCN1
inactive: Potency [1] | Potency [2] | Potency [6] | Potency [4] | Potency [7] | Potency [8] | Potency [10]

O=C(O)c1cccc(C(F)(F)F)c1
inactive: Potency [1] | Potency [2] | Potency [3] | Potency [8] | Potency [9] | Potency [10]

CC[N+](CC)(CC)CCOC(=O)C(C1CCCC1)C1CCCC1
inactive: Potency [1] | Potency [2] | Potency [3] | Potency [8] | Potency [9] | Potency [5] | Potency [10]

CCCCCCCCCCCC(=O)OCC(C)OC(=O)CCCCC(=O)O (stereo unspecified)
inactive: Potency [1] | Potency [2] | Potency [3] | Potency [4] | Potency [8] | Potency [9] | Potency [10]

C1CCC(SSC2CCCCC2)CC1
inactive: Potency [1] | Potency [2] | Potency [3] | Potency [8] | Potency [9] | Potency [10]

O=S(=O)(O)c1ccc(Nc2nc(Nc3ccc(/C=C/c4ccc(Nc5nc(Nc6ccc(S(=O)(=O)O)cc6)nc(N(CCO)CCO)n5)cc4S(=O)(=O)O)c(S(=O)(=O)O)c3)nc(N(CCO)CCO)n2)cc1
inactive: Potency [2] | Potency [8] | Potency [10]
active: Potency [1] 33.1 µM | Potency [7] 33.1 µM | Potency [9] 13.2 µM

C#CC1(O)CC[C@H]2[C@@H]3CCC4=CCCC[C@@H]4[C@H]3CC[C@@]21C (stereo partly specified)
inactive: Potency [1] | Potency [7] | Potency [9]
active: Potency [2] 26.6 µM | Potency [4] 23.7 µM | Potency [10] 49 µM and 23.7 µM

COc1cc(/C=C/c2ccccc2)oc(=O)c1
inactive: Potency [2] | Potency [3] | Potency [4] | Potency [8] | Potency [5] | Potency [10]

CN(C)[C@@H](CCOc1cccc2ccccc12)c1ccccc1
inactive: Potency [1] | Potency [3] | Potency [6] | Potency [7] | Potency [8] | Potency [5]

CCN(CC)c1ccc2c(-c3ccc(S(=O)(=O)O)cc3S(=O)(=O)[O-])c3ccc(=[N+](CC)CC)cc-3oc2c1
inactive: Potency [1] | Potency [3] | Potency [6] | Potency [4] | Potency [7] | Potency [9] | Potency [5]

CC(C)(c1cc(Br)c(OCC(Br)CBr)c(Br)c1)c1cc(Br)c(OCC(Br)CBr)c(Br)c1 (stereo unspecified)
inactive: Potency [2] | Potency [3] | Potency [4] | Potency [8] | Potency [9] | Potency [5] | Potency [10]

Cc1cc(-c2ccc(N=Nc3cc(S(=O)(=O)O)c4ccccc4c3N)c(C)c2)ccc1N=Nc1cc(S(=O)(=O)O)c2ccccc2c1N
inactive: Potency [1] | Potency [4] | Potency [8] | Potency [9]

O=C(O)c1cc(O)c2ccccc2c1O
active: Potency [10] 38.9 µM
inactive: Potency [1] | Potency [6] | Potency [8]
